These results are taken from PubChem BioAssay (NCATS).

Records with an inconclusive call do not appear. Entries that show only a call come without a potency. Activity calls are given as the source filed them. The call rests on the fitted dose curve; in most records, active means well fitted inhibition curve with a large enough effect; inconclusive means small, poorly fitted or top-dose-only effect; inactive means flat fitted curve, though single readings scatter.
Potency means the concentration at half of the fitted maximal effect.

The subject of the first experiment is CP215. Put plainly: qHTS profiling for inhibitors of Plasmodium falciparum proliferation (AID 504749). Further: nearly all actives have a fitted effect of over 60% in size. To be noted: P. falciparum in erythrocytes, SYBR Green DNA, 72 h; series mostly up to 28.7 µM. Put shortly:
(§1)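 P. falciparum-infected erythrocytes (0.3% parasitemia, 2.5% hematocrit) incubated with compound 72 h at 37 C, 5% CO2. Parasite DNA detected by SYBR Green after lysis, overnight at room temperature; normalised to 0.29 uM artemisinin and DMSO.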
(In general: In qHTS, concentration-response curves come from the screen itself.)
With `O=C(CCCN1CCC(n2c(=O)[nH]c3ccccc32)CC1)c1ccc(F)cc1`, the Potency is 4.55 µM (active).
For the compound `CC[C@]1(O)CC[C@H]2[C@@H]3CCC4=CCCC[C@@H]4[C@H]3CC[C@@]21C`, the Potency entry was “inactive”.
On the same count and under the same terms, in the case of `Cc1c(Cl)c(=O)oc2cc(OP(=O)(OCCCl)OCCCl)ccc12` it was 9.53 µM (active); in that of `CCCCCCCCC(=O)NCc1ccc(O)c(OC)c1`, “inactive”.
On the same count and under the same terms, for `c1cc2c(c(N3CCNCC3)c1)OCCO2` the value was “inactive”; for `C=CCOC(Cn1ccnc1)c1ccc(Cl)cc1Cl` (centres undefined), 12 µM (active).
`CC(Cc1ccccc1)NCc1ccccc1Cl` (centres undefined): the Potency result was “inactive”.
The same measure, in the same setting: in the case of `Clc1ccc(CO/N=C(\Cn2ccnc2)c2ccc(Cl)cc2Cl)c(Cl)c1` it was 6.75 µM (active); in that of `C[C@]12Cc3nonc3C[C@@H]1CC[C@@H]1[C@@H]2CC[C@@]2(C)[C@H]1CC[C@]2(C)O`, “inactive”.
On the same count and under the same terms, for `ClC1=C(Cl)C2(Cl)C(CBr)CC1(Cl)C2(Cl)Cl` (centres undefined) the value was “inactive”; for `CN1C[C@@H](NS(=O)(=O)N(C)C)C[C@@H]2c3cccc4c3c(cn4C)C[C@H]21`, “inactive”.
`O=C(NC(=O)c1c(F)cccc1F)Nc1cc(Cl)c(OC(F)(F)C(F)C(F)(F)F)cc1Cl` (centres undefined): the Potency entry was “inactive”.
Same read-out and setting: for `CNC(=O)Oc1cccc2ccccc12` the value was “inactive”; for `COC(=O)C1=CCCN(C)C1`, “inactive”; for `COCC(=O)N(c1c(C)cccc1C)C(C)C(=O)OC` (centres undefined), “inactive”.
`COc1ccc(C(=O)N2CCCC2=O)cc1`: the Potency result is “inactive”.
With `Oc1c(Br)cc(Br)cc1Br`, the Potency result is “inactive”.
For `CC(C)(O)C(Cl)(Cl)Cl`, the Potency was 8.49 µM (active).
As to `OC(O)C(Cl)(Cl)Cl`, the Potency entry is “inactive”.
For `C[N+](C)(C)CCOC(=O)C(O)(c1ccccc1)c1ccccc1`, the Potency entry is “inactive”.
On the same count and under the same terms, for `O=C1NCN(c2ccccc2)C12CCN(CCCOc1ccc(F)cc1)CC2` the value was “inactive”.

Another experiment relates to CP217. The experiment is described as above. To be noted: P. falciparum in erythrocytes, SYBR Green DNA, 72 h; series mostly up to 28.7 µM. Put shortly:
as §1
For the compound `O=C(CCCN1CCC(n2c(=O)[nH]c3ccccc32)CC1)c1ccc(F)cc1`, the Potency is 3.98 µM (active).
Still for that read-out and setting: in the case of `Cc1c(Cl)c(=O)oc2cc(OP(=O)(OCCCl)OCCCl)ccc12` it was 8.91 µM (active); in that of `CN1C(=O)CN=C(c2ccccc2)c2cc([N+](=O)[O-])ccc21`, “inactive”.
Still for that read-out and setting: for `CCCCCCCCC(=O)NCc1ccc(O)c(OC)c1` the value was “inactive”; for `c1cc2c(c(N3CCNCC3)c1)OCCO2`, “inactive”.
On the same count and under the same terms, for `C=CCOC(Cn1ccnc1)c1ccc(Cl)cc1Cl` (centres undefined) the value was 11.2 µM (active); for `COc1ccc(CN2CCNCC2)c(OC)c1OC`, “inactive”; for `Clc1ccc(CO/N=C(\Cn2ccnc2)c2ccc(Cl)cc2Cl)c(Cl)c1`, 3.98 µM (active).
As to `ClC1=C(Cl)C2(Cl)C(CBr)CC1(Cl)C2(Cl)Cl` (centres undefined), the Potency entry was “inactive”.
Still for that read-out and setting: for `CN1C[C@@H](NS(=O)(=O)N(C)C)C[C@@H]2c3cccc4c3c(cn4C)C[C@H]21` the value was “inactive”; for `CNC(=O)Oc1cccc2ccccc12`, “inactive”; for `N#Cc1nn(-c2c(Cl)cc(C(F)(F)F)cc2Cl)c(N)c1S(=O)C(F)(F)F` (centres undefined), 8.91 µM (active).
Consider `COC(=O)C1=CCCN(C)C1`, for which the Potency result is “inactive”.
Still for that read-out and setting: for `COc1ccc(C(=O)N2CCCC2=O)cc1` the value was “inactive”; for `Oc1c(Br)cc(Br)cc1Br`, “inactive”; for `OC(O)C(Cl)(Cl)Cl`, “inactive”.
Same read-out and setting: for `C[N+](C)(C)CCOC(=O)C(O)(c1ccccc1)c1ccccc1` the value was “inactive”; for `C[C@]12C=CC(=O)C=C1CC[C@@H]1[C@@H]2CC[C@@]2(C)[C@H]1CC[C@]2(C)O`, “inactive”.
